Screens as filed in PubChem.
TGFb SMAD3 inh = qHTS for Inhibitors of TGF-b; HepG2 CAGA-GFP TGF-b/SMAD3 reporter, GFP fluorescence, 18 h; TGF-beta stimulated, 500 pg/mL final; Potency, µM (titrated, usually from 46.1 µM), usual class: inhibitors; actives 1.2% (n = 410,000); note: nearly all actives have a fitted effect of over 65% in size
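HEPG2 CAGA-GFP reporter cells (1000/well, DMEM with 1% FBS) received compounds, then recombinant TGF-beta at 500 pg/mL final for 18 hours at 37 degrees C. Per-cell GFP summed per well was normalised to unstimulated and stimulated DMSO controls before curve fitting.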
HT1080NT lethal = qHTS for induction of synthetic lethality in tumor cells producing 2HG: qHTS for the HT-1080-NT fibrosarcoma cell line. actives 1.6% (n = 360,000). AID 686970, 2013. HT-1080-NT fibrosarcoma viability, CellTiter-Glo ATP luminescence, 48 h. Potency, µM (doses to about 46.1 µM), most hits filed as cytotoxic;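 note: NT is the 2HG producing partner of a matched IDH1 knockdown line; nearly all actives have a fitted effect of over 55% in size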
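Compounds were tested in concentration-response format on HT-1080-NT cells for 48 hours at 37 degrees C. Cell viability came from CellTiter-Glo luminescence; curves were classified by r2, response magnitude and activity.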
ATXN2 expr inh = Primary qHTS for Inhibitors of ATXN expression; HEK-293 ATXN2-luciferase reporter, luminescence, 24 h; Potency, µM (titrated, usually from 57 µM), actives largely listed as inhibitors; actives 0.72% (n = 360,000); AID 1745845, 2022; note: nearly all actives have a fitted effect of over 55% in size
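ATXN2-luciferase reporter cells (luciferase flanked by upstream and downstream ATXN2 gene portions) were treated 24 h at 37 °C with compounds at up to 57 uM. SteadyGlo luminescence gave expression; GF-AFC fluorescence gave viability.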
HepG2 tox = qHTS for Inhibitors of TGF-b: Cytotox Counterscreen; actives 0.76% (n = 410,000); HepG2 CAGA-GFP viability, ATP luminescence, 18 h; Potency, µM (series often up to 46.1 µM), actives largely listed as cytotoxic
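CellTiter-Glo luminescence gave cytotoxicity after 18 hours at 37 degrees C. The cells were HepG2 CAGA-GFP in 1% FBS DMEM, stimulated with 500 pg/mL TGF-beta after compound addition. %Activity was normalised to no-cell wells (complete cell-killing) and DMSO (no toxicity), and curves were fitted and classified.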
HT1080 IDH1KD tx = qHTS for induction of synthetic lethality in tumor cells producing 2HG: qHTS for the HT-1080-IDH1KD cell line | AID 686971, 2013 | actives 2% (n = 360,000) | Potency, µM (titrated, usually from 46.1 µM), most hits filed as cytotoxic | HT-1080 IDH1 knockdown viability, ATP luminescence, 48 h
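Cytotoxicity counter-line: IDH1KD HT-1080, 48 h, CellTiter-Glo. Curves classed by r2, magnitude and activity.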
ATXN viability = Viability Counterscreen for Primary qHTS for Inhibitors of ATXN expression; S2 cells (HEK-293 line with an ATXN2-luciferase reporter) viability, CellTiter-Fluor protease fluorescence, 24 h; Potency, µM (top dose mostly 56.7 µM), hits mostly cytotoxic; actives 0.49% (n = 400,000); AID 651635, 2014; note: nearly all actives have a fitted effect of over 40% in size
A number is an active result; 0 = inactive; ? = inconclusive; - = no result shown; ! = not active in a repeat. Rows were chosen to be rich in hits. Some 3.9% of all compounds tested hit in one or more screens of this group. Calls come from the whole dose curve; as a rule, active = well fitted curve in the direction sought with a large enough effect; inconclusive = small, poorly fitted or top-dose-only effect, or another doubt; inactive = no such curve, though single readings can be large; an effect the other way counts as inactive or inconclusive.

SMILES	TGFb SMAD3 inh	HT1080NT lethal	ATXN2 expr inh	HepG2 tox	HT1080 IDH1KD tx	ATXN viability
Clc1ccc(COC(Cn2ccnc2)c2ccc(Cl)cc2Cl)c(Cl)c1 (configuration not stated)	?	23.1µM	?	15.8µM!	?	?
CCOC(=O)[C@]12Cc3cc(C)ccc3[C@H]1N(Cc1ccccc1)C(=O)c1cc(F)c(F)cc12	-	?	17.8µM	-	?	15.8µM
CCCCn1c(O)c(/C=C2/C=CC=N2)c(=O)[nH]c1=O	0	15µM	0	0	?	?
Nc1ncnc2c1ncn2[C@@H]1O[C@H](COP(=O)(O)OP(=O)(O)OP(=O)(O)O)[C@@H](O)[C@H]1O	0	?	0	0	?	0
COc1ccc(CCNC(=O)c2ccc3c(c2)N(Cc2cccc(Cl)c2)C(=O)CS3)cc1OC	0	-	?	0	-	?
N#CC(C#N)=NNc1ccc([N+](=O)[O-])cc1	?	20.6µM	0	0	16.4µM	14.1µM
CC(=O)c1cn(Cc2ccccc2F)c2ccccc12	?	0	0	0	0	0
CCn1nc(/C=C/c2ccccc2)nc2c(=O)n(C)c(=O)nc1-2	0.4µM	4.1µM	?	0.89µM	1.8µM	-
O=S(=O)(c1ccccc1C(F)(F)F)N1CCN(c2ncnc3sccc23)CC1	13µM	0	?	0	0	0
CC(=O)[C@@]1(O)CC[C@H]2[C@@H]3CCC4=CC(=O)CC[C@]4(C)C3(F)[C@@H](O)C[C@@]21C (some centres not stated)	-	-	-	-	-	0
COc1cc2c(cc1OC)C(C(=O)NCCC(C)C)C1CCCCN1C2=O (configuration not stated)	0	0	0	0	0	0
COc1ccc2[nH]cc(CCN=C(NC(=O)c3ccccc3OC)Nc3nc(C)cc(C)n3)c2c1	?	-	0	0	-	0
CCOC(=O)[C@]12Cc3ccccc3[C@H]1N(C(C)C)C(=O)c1cc(OC)ccc12	-	?	?	-	16.4µM	-
COc1ccc(-n2nnnc2C(c2ccccc2)N2CCC3(CC2)C(=O)NCN3c2ccccc2)cc1 (configuration not stated)	?	?	0	0	?	?
O=C(CCN1CCN(CCO)CC1)N1c2ccccc2Sc2ccc(C(F)(F)F)cc21	0	0	0	0	0	0
CC(=NCCN1CCOCC1)c1c(O)n(Cc2ccccc2)c(=O)[nH]c1=O	0	0	0	0	0	0
CCOC(=O)[C@]12Cc3c(cc(OC)c(OC)c3OC)[C@H]1N(C)C(=O)c1cc(OC)ccc12	-	14.6µM	11.2µM	-	?	-
C[C@@H]1O[C@@H](O[C@@H]2C=C3CC[C@@H]4C(CC[C@]5(C)[C@@H](c6ccc(=O)oc6)CC[C@]45O)[C@@]3(C)CC2)[C@H](O)[C@H](O)[C@H]1O (some centres not stated)	0.28µM	0.018µM	0	0	0.0046µM	?
CNC(C)Cc1ccc2c(c1)OCO2 (configuration not stated)	-	-	0	-	-	0
CCCCCN1C(=O)c2ccccc2[C@@]2(C(=O)OCC)Cc3cc(OC)ccc3[C@@H]12	-	14.6µM	?	-	11.6µM	12.6µM
CCOP(=O)(OCC)c1ccc2ccc3ccccc3c(=O)c2c1	0	-	0	0	-	0
O=c1[nH]c(=O)n(Cc2ccccc2Cl)c(O)c1/C=C1/C=CC=N1	0	4.1µM	0	0	5.8µM	0
O=C1NCN(c2ccccc2)C12CCN(C(CCc1ccccc1)c1nnnn1C1CCCC1)CC2 (configuration not stated)	11µM	?	?	0	?	32µM
Cc1cccc(-n2nc(C)c(C(=O)N3CCN(c4ccccc4)CC3)c2-n2cccc2)c1	?	-	-	0	-	-
CCCC1(CCC)C(=O)NC(=Nc2ccccc2)NC1=O	0	0	0	0	0	0
Cc1c(C(=O)c2cccc3ccccc23)c2cccc3c2n1[C@H](CN1CCOCC1)CO3	?	15µM	?	0	9.2µM	?
Cc1ccc(C(=O)Nc2nc3ccccc3[nH]2)cc1	0	?	3.5µM	0	?	0
